Screens from PubChem.
SKN-1 inh: suppressors of acrylamide-induced Pgst-4::GFP reporter in worms, primary screen, SKN-1 inhibitor project, whole organism, uHTS, GFP/RFP fluorescence ratio, strain VP596; C. elegans VP596 Pgst-4::GFP/RFP ratio, 24 h; inhibition, % at 21.8 µM; 360,000 tested, 0.49% active;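 active = interference check ratio from 0.5 to 1.5 plus GFP to RFP signal ratio inhibition reaching or exceeding a fixed threshold, cut at about 30% in these data, passing the limit was not always enough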
esBAF inh: Bmi1 luciferase reporter increase in mESCs, primary screen, esBAF inhibitor project, mouse ES cells, Bmi1 luciferase knock-in, single point | 24 h; 100% = twice the neutral-well signal | reporter increase, % at 12.5 µM | 350,000 tested, 2% active | AID 602393, 2012; in the data active = activation above about 40%; inconclusive = no clear call, values can overlap the other calls;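 also: a rise in the Bmi1 reporter signal indicates esBAF inhibition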
SMARCA2 activ: SMARCA2 (BRM) function activators, primary screen, cell-based, luminescence, high throughput | MG213 cells, MMTV-luciferase reporter, dexamethasone, overnight | activation, % at 9.1 µM | 370,000 tested, 1% active | AID 652017, 2013; in the data active = activation above about 7.8%
NR3A LBD binder: binders of NR3A ligand-binding domain, primary screen, biophysical, differential scanning fluorimetry, uHTS; Glutamate receptor ionotropic, NMDA 3A (GRIN3A) ligand-binding domain; AID 1259313, 2017; Tm shift relative to glycine control, % at 25 µM; NR3A LBD differential scanning fluorimetry, Tm shift; 0% = protein alone, 100% = glycine-bound protein; 340,000 tested, 2.5% active;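 active = melting temperature shift of at least 10% of the positive control shift, at one fixed dose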
NadD inh: inhibitors of S. aureus NadD, primary screen, biochemical, colorimetric, uHTS | Nicotinate-nucleotide adenylyltransferase NadD (Staphylococcus aureus N315) | purified NadD enzyme, colorimetric absorbance read-out | inhibition, % at 20 µM | 360,000 tested, 0.78% active; in the data active = inhibition above about 26%
Vif inh: HIV Vif self-association inhibitors, primary screen, imaging, HEK293T, single point | HEK293T cells, Vif self-association by quenched fluorescence, 24 h | inhibition, % at 7.49 µM | 340,000 tested, 0.35% active | AID 602346, 2012; in the data active = inhibition above about 50%, passing the limit was not always enough; inconclusive = no clear call, values can overlap the other calls; inactive = below about 31%
Of the large screens only hits and unclear results are named; the others gave an inactive call. The list is not random: actives were taken first. Their share in the collection is about 5.2%.

COc1ccc2cc(/C=N/NC(=O)CN(c3ccccc3C)S(=O)(=O)c3ccccc3)c(Cl)nc2c1	NR3A LBD binder 11.2 (no result: esBAF inh)
CC(C)(C)c1cc[n+](/C(C(=S)Nc2ccccc2F)=C(/[O-])c2ccc3c(c2)OCCO3)cc1	none (no result: esBAF inh)
O=C(NC(=S)N(Cc1ccccc1)c1ccccn1)C1CC1	NR3A LBD binder 17
CCOC(=O)N1CCN(C(=O)c2ccc3nc(C)sc3c2)CC1	none (no result: esBAF inh)
Clc1ccc(Nc2ccc(-n3ccnc3)nn2)cc1Cl	SKN-1 inh 37, NR3A LBD binder 19
O=c1/c(=C/c2ccc(O)c([N+](=O)[O-])c2)sc2nc3ccccc3n12	none (no result: esBAF inh)
CCN1CCCC1CNC(=O)c1cc(COc2ccc(C)c(C)c2)on1 (stereo not given)	esBAF inh 45
Cc1ccccc1NC(=O)Cc1nc(COC(=O)c2cccc([N+](=O)[O-])c2)cs1	none (no result: esBAF inh, Vif inh)
CC1=NN(c2ccccc2)C(=O)/C1=C/C=C/C=C/N(C)C	SKN-1 inh 66 (no result: esBAF inh)
OC(c1ccc(F)cc1)c1nc(-c2cc3ccccc3o2)cs1 (stereo not given)	esBAF inh 69.9 (no result: NR3A LBD binder)
COCC1CCCN(C(=O)c2ccc3nc(Cc4cccc(Cl)c4)oc3c2)C1 (stereo not given)	esBAF inh 70
Cc1cc(NC(=O)c2ccc(NC(=O)c3cccs3)cc2)no1	NR3A LBD binder 14
Cc1cc(CNC(=O)c2ccc3nc(Cc4ccccc4F)oc3c2)nn1C	esBAF inh 69
CC1=NN(c2nc(-c3ccc(C)cc3)cs2)C(=O)C1N=Nc1cccc(O)c1 (stereo not given)	NR3A LBD binder 11.6, NadD inh 38.3
O=C(Nc1cccc(C(F)(F)F)c1)c1ccco1	none
C[C@H]1CCCCO[C@@H](CN(C)C(=O)Nc2ccccc2)[C@@H](C)CN([C@@H](C)CO)C(=O)c2cc(NC(=O)Nc3cccc4ccccc34)ccc2O1	none (no result: SKN-1 inh, SMARCA2 activ, NR3A LBD binder, NadD inh, Vif inh)
O=C(CN1CCOCC1)N[C@H]1CC[C@H](CCNC(=O)C2CCC2)O[C@@H]1CO	none (no result: SKN-1 inh, SMARCA2 activ, NR3A LBD binder, NadD inh, Vif inh)
O=C(c1cccs1)N1CCc2c([nH]c3ccccc23)C1c1ccccn1 (stereo not given)	none (no result: esBAF inh)
CCOc1ccc2nc(NC(=O)NC3CCCCC3)sc2c1	esBAF inh 34, NR3A LBD binder 18
CNC[C@@H]1OCCCC[C@@H](C)Oc2ccc(NC(=O)c3ccccc3)cc2C(=O)N([C@H](C)CO)C[C@H]1C	none (no result: SKN-1 inh, SMARCA2 activ, NR3A LBD binder, NadD inh, Vif inh)
C[C@@H]1CCCCO[C@@H](CN(C)C(=O)Nc2cccc3ccccc23)[C@H](C)CN([C@H](C)CO)C(=O)c2cc(NC(=O)c3ccncc3)ccc2O1	none (no result: SKN-1 inh, SMARCA2 activ, NR3A LBD binder, NadD inh, Vif inh)
O=C(Nc1ccc2c(c1)nc1n2CCOC1)C1CCCCC1	esBAF inh 53
FC(F)(F)c1cnc2c(-c3ccc(Cl)cc3Cl)noc2c1	SKN-1 inh 32
CC(C)c1c(C(=O)N/N=C/c2c[nH]c3ccccc23)nnn1-c1nonc1N	NR3A LBD binder 37.6
C[C@@H]1CCCCO[C@@H](CN(C)S(=O)(=O)c2ccc(Cl)cc2)[C@H](C)CN([C@@H](C)CO)C(=O)c2cc(NC(=O)CCCN(C)C)ccc2O1	none (no result: SKN-1 inh, SMARCA2 activ, NR3A LBD binder, NadD inh, Vif inh)
Cc1cc(-c2csc(NC(=O)c3cccc(S(=O)(=O)N(C)C)c3)n2)c(C)n1-c1ccccc1	NadD inh 49 (no result: esBAF inh)
O=S(=O)(c1ccc(N2CCN(c3ccc(F)cc3)CC2)cc1)N1CCCC1	none (no result: esBAF inh)
CCCCCCCCCC(=O)N[C@@H]1c2cc(OC)c(OC)cc2C[C@H]1OCc1ccccc1	none
CN1C(=O)c2ccc(NC(=O)c3cccc4ccccc34)cc2C1=O	NR3A LBD binder 17.5
C[C@H]1CCCCO[C@H](CN(C)S(=O)(=O)c2cccs2)[C@@H](C)CN([C@@H](C)CO)C(=O)c2cc(N(C)C)ccc2O1	none (no result: SKN-1 inh, SMARCA2 activ, NR3A LBD binder, NadD inh, Vif inh)
CC1=Nc2ccc(C)cc2/C1=C/c1c(N)n2oc(C)cc2nc1=O	none (no result: esBAF inh)
Cc1ccc(NC(=O)c2ccc(CSc3ccccn3)cc2)c(O)c1	none (no result: esBAF inh)
